The values below come from PubChem BioAssay (NCI).

The nature of assay [1]: NCI Yeast Anticancer Drug Screen. Data for the rad50 strain (AID 155).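 Further: 0% = growth of vehicle-only cultures of the same strain.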 The following applies: S. cerevisiae rad50 strain growth inhibition; at 50.0 µM; stronger effect = higher value. In outline:
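A DNA repair-deficient yeast mutant serves as the test organism; compound-induced growth inhibition is calculated against vehicle-treated cells.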

The nature of assay [2]: NCI Yeast Anticancer Drug Screen. Data for the mec2-1 strain (AID 157). The following applies: S. cerevisiae mec2-1 strain, stronger effect = higher value. In outline: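 Compounds were applied to mec2-1 yeast cells. Their growth was then compared with that of vehicle-treated cultures to give growth inhibition.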
Assay [3] in a line: NCI Yeast Anticancer Drug Screen. Data for the cln2 rad14 strain (AID 165).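 Further: 0% = growth equal to vehicle treated cultures.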 The following applies: S. cerevisiae cln2 rad14 strain, stronger effect = higher value. The essentials: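 Strain: cln2 rad14 yeast, altered in cell cycle control and DNA damage repair. Read-out: growth inhibition vs vehicle.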
Assay [4] in a line: NCI Yeast Anticancer Drug Screen. Data for the bub3 strain (AID 167). The following applies: S. cerevisiae bub3 mutant strain, stronger effect = higher value. The essentials: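 Inhibition values come from growth of compound-treated mutant yeast normalised to vehicle-treated controls.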
The nature of assay [5]: NCI Yeast Anticancer Drug Screen. Data for the mlh1 rad18 strain (AID 175). The settings on record: S. cerevisiae mlh1 rad18 strain growth inhibition, stronger effect = higher value. In outline:
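A repair-deficient yeast strain is exposed to test compound, and growth is scored relative to vehicle-treated controls.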

Assay [6] is described as follows: NCI Yeast Anticancer Drug Screen. Data for the sgs1 mgt1 strain (AID 161).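 Further: 0% = growth of cultures given vehicle only.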 The following applies: S. cerevisiae sgs1 mgt1 strain, stronger effect = higher value. In outline:
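Percent growth inhibition was derived by comparing compound-exposed mutant yeast with vehicle-exposed cultures. The strain carries alterations in DNA damage repair.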

The mark [7] stands for this setting: at 5.0 µM (retest, dose inferred, filed as 0.5).
Setting [8] is: at 50.0 µM (retest, dose inferred, filed as 5.0).

Several values for one entry are separate records, joined by “and”; a condition that tells them apart may be missing. Identical values can stand only once. The panel holds about 79,000 compounds, 15% with a hit somewhere; the sample as a whole holds those more often. A number with no mark means an inactive call. Activity calls are given as the source filed them. No stated cut-off is given here; in the data, active means growth inhibition above about 70%; inactive means the rest.

Turning to `CC(O)C(O)C(O)C(O)CO` (configuration not stated), the growth inhibition in assay [1] is 17.1% and -19.8%; in assay [2] (at 50.0 µM) it was -8.65% and -14.4%; in assay [3] (at 50.0 µM), 14.2% and -28.2%; in assay [4] (at 50.0 µM), -18.9% and -5.9%; in assay [5] (at 50.0 µM) it was 0.15% and -4.05%.

In the case of `CC(=O)N1CCN(C(C)=O)C2C1N(C(C)=O)CCN2C(C)=O` (configuration not stated), the growth inhibition in assay [1] is -11.7% and 11.8%; in assay [6] (at 50.0 µM), -24.6% and 11.8%; in assay [3] (at 50.0 µM) it was -20.1% and 27%; in assay [4] (at 50.0 µM) it was -19.6% and 19.8%; in assay [5] (at 50.0 µM), -17.1% and 35.9%.

`O=C(CCl)N(c1ccccc1)c1ccccc1`: the growth inhibition in assay [2] (setting [7]) was 3%; in assay [2] (setting [8]), 59%; in assay [2] (at 50.0 µM), 90.2% (active); in assay [6] (setting [7]) it was 1%; in assay [6] (setting [8]) it was 54%; in assay [6] (at 50.0 µM), 91.8% (active). The growth inhibition in assay [4] (setting [7]) is 8%; in assay [4] (setting [8]), 63%; in assay [4] (at 50.0 µM) it was 86.5% (active); in assay [5] (setting [7]) it was 2%; in assay [5] (setting [8]) it was 73% (active); in assay [5] (at 50.0 µM), 92.8% (active).

For the compound `On1c(-c2ccccc2)nc2ccccc2c1=S`, the growth inhibition was 41% in assay [2] (setting [7]); 43% in assay [2] (setting [8]); 86.7% (active) in assay [2] (at 50.0 µM); 47% in assay [6] (setting [7]); 95% (active) in assay [6] (setting [8]); 37% in assay [6] (at 50.0 µM). Moreover, the growth inhibition was 28% in assay [3] (setting [7]); 95% (active) in assay [3] (setting [8]); 25.4% in assay [3] (at 50.0 µM); 50% in assay [4] (setting [7]); 94% (active) in assay [4] (setting [8]); 90.2% (active) in assay [4] (at 50.0 µM). Further, the growth inhibition in assay [5] (setting [7]) is 39%; in assay [5] (setting [8]), 43%; in assay [5] (at 50.0 µM) it was 84.5% (active).

On to `C/C=C(\Br)C(=O)O`, for which the growth inhibition in assay [1] was -8.1% and 24.1%; in assay [6] (at 50.0 µM), 1.7% and 0.25%; in assay [3] (at 50.0 µM), -10.1% and -19.2%; in assay [4] (at 50.0 µM), -15.1% and 5.8%; in assay [5] (at 50.0 µM), 9.25% and 12.8%.

Take `O=[N+]([O-])c1cc(-c2ccccc2)c(O)c([N+](=O)[O-])c1`: the growth inhibition in assay [2] (setting [7]) was 22%; in assay [2] (setting [8]), 60%; in assay [2] (at 50.0 µM), 88.8% (active); in assay [6] (setting [7]) it was 27%; in assay [6] (setting [8]), 71% (active); in assay [6] (at 50.0 µM), 85.8% (active). Also, the growth inhibition was 27% in assay [3] (setting [7]); 51% in assay [3] (setting [8]); 74.8% (active) in assay [3] (at 50.0 µM); 17% in assay [4] (setting [7]); 55% in assay [4] (setting [8]); 89.4% (active) in assay [4] (at 50.0 µM). Besides, the growth inhibition in assay [5] (setting [7]) was 31%; in assay [5] (setting [8]), 67%; in assay [5] (at 50.0 µM) it was 92.8% (active).

For the compound `NCC(O)c1ccc(O)c(O)c1` (configuration not stated), the growth inhibition in assay [1] was 38.8% and 19.4%; in assay [2] (at 50.0 µM) it was 39.9% and -5.9%; in assay [6] (at 50.0 µM), 30.9% and -7.2%; in assay [3] (at 50.0 µM) it was 19% and -32.3%; in assay [5] (at 50.0 µM), 44.6% and 14.8%.

Turning to `CC1(c2cccs2)NC(=O)NC1=O` (configuration not stated), the growth inhibition in assay [1] is 19.6% and 3.7%; in assay [6] (at 50.0 µM), 6.25% and 6.1%; in assay [3] (at 50.0 µM) it was -41% and 2.3%; in assay [4] (at 50.0 µM), 0.95% and 8.8%; in assay [5] (at 50.0 µM) it was 7.1% and -3.55%.

As to `CC1OC(OC2C(OC3CCC4(C)C(CCC5(C)C4CC=C4C6CC(C)(C)CCC6(C(=O)O)CCC45C)C3(C)CO)OCC(O)C2O)C(O)C(O)C1O` (configuration not stated), the growth inhibition in assay [2] (setting [7]) was 87% (active); in assay [2] (setting [8]) it was 100% (active); in assay [2] (at 50.0 µM), 89.8% (active); in assay [6] (setting [7]), 95% (active); in assay [6] (setting [8]), 99% (active); in assay [6] (at 50.0 µM) it was 90.3% (active). The growth inhibition in assay [3] (setting [7]) is 89% (active); in assay [3] (setting [8]), 98% (active); in assay [3] (at 50.0 µM), 88.5% (active); in assay [4] (setting [7]), 97% (active); in assay [4] (setting [8]), 99% (active); in assay [4] (at 50.0 µM) it was 87.7% (active). Also, the growth inhibition in assay [5] (setting [7]) is 93% (active); in assay [5] (setting [8]) it was 98% (active); in assay [5] (at 50.0 µM), 88.2% (active).
